SNCA viab count: GF-AFC viability counterscreen for inhibitors of alpha-synuclein gene (SNCA) expression; HEK-293-SNCA-luc viability, GF-AFC fluorescence, 24 h; Potency, µM (top dose mostly 57.1 µM), inactives show at the top dose activity change, negative = cytotoxicity, usual class: cytotoxic; hit rate 0.12% among 150,000;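 also: 0% = DMSO-treated cells and -100% = medium-only wells without cells; nearly all actives have a fitted effect of over 30% in size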
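HEK-293-SNCA-luc cells (1500/well) plated 24 h, then exposed 24 h to a dilution series; GF-AFC added 30 min at 37C, fluorescence 405/540 nm; normalised to medium-only and DMSO wells, Hill fit.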
hNpr1 antagonist: Natriuretic polypeptide receptor (hNpr1) antagonism - Primary qHTS; Potency, µM (top dose mostly 46.3 µM), inactives show top-dose activity change, negative = inhibition, most hits filed as inhibitors; HEK293 hNpr1 GloSensor cGMP, ANP-stimulated luminescence; AID 1347048, 2019; hit rate 1.6% among 76,000; calls by dose curve; also: nearly all actives have a fitted effect of over 60% in size
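Compound pre-incubated 30 min at room temperature on GloSensor-loaded HEK293 cells stably carrying hNpr1 and the pGS-40F cGMP biosensor. Stimulation uses hNppA at 0.1 nM final; luminescence is taken at baseline and 20 min post-agonist.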
NIH3T3 tox: Cytotoxic Profiling in NIH 3T3 Cell Line of Diverse Libraries Using Quantitative High-Throughput Screening; hit rate 4.3% among 94,000; Potency, µM (top dose mostly 96.7 µM), for the others: top-dose activity change, negative = cytotoxicity, most hits filed as inhibitors; NIH 3T3 viability, CellTiter-Glo ATP luminescence, 48-72 h; also: nearly all actives have a fitted effect of over 55% in size
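Cells were seeded at 400 per well, treated with pin-transferred compound, and kept 48 or 72 hr at 37 °C before CellTiter-Glo addition and luminescence imaging of cellular ATP.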
HEK293 tox: Cytotoxic Profiling in HEK 293 Cell Line of Diverse Libraries Using Quantitative High-Throughput Screening | HEK 293 viability, ATP luminescence (CellTiter-Glo), 48-72 h | Potency, µM (doses to about 115 µM), without a hit: at the top dose activity change, negative = cytotoxicity, usual class: inhibitors | hit rate 6.6% among 94,000 | AID 1345083, 2018; also: nearly all actives have a fitted effect of over 60% in size
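HEK 293 seeded at 250 cells/well receive compound via pintool. After 48 or 72 hr at 37 degree Celsius, 5% CO2 and 95% humidity, CellTiter-Glo is dispensed and luminescence read following 10 min at room temperature.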
SNCA expr inh: Primary qHTS assay for inhibitors of alpha-synuclein gene (SNCA) expression | hit rate 0.17% among 140,000 | Potency, µM (titrated, usually from 57.2 µM), without a hit: at the highest dose activity change, negative = inhibition, usual class: inhibitors | HEK-293 SNCA-luciferase knock-in, luminescence, 24 h | AID 1671194, 2021;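 also: plate controls were DMSO cells for no effect and cell-free wells for full effect; nearly all actives have a fitted effect of over 45% in size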
FLuc inh: Firefly luciferase inhibition profiling of diverse chemical library using quantitative high-throughput screening; purified P. pyralis luciferase, luminescence, biochemical; Potency, µM (series often up to 115 µM), hits mostly inhibitors; hit rate 2.5% among 76,000; also: nearly all actives have a fitted effect of over 65% in size
Target sequence (P08659 whole entry, looked up): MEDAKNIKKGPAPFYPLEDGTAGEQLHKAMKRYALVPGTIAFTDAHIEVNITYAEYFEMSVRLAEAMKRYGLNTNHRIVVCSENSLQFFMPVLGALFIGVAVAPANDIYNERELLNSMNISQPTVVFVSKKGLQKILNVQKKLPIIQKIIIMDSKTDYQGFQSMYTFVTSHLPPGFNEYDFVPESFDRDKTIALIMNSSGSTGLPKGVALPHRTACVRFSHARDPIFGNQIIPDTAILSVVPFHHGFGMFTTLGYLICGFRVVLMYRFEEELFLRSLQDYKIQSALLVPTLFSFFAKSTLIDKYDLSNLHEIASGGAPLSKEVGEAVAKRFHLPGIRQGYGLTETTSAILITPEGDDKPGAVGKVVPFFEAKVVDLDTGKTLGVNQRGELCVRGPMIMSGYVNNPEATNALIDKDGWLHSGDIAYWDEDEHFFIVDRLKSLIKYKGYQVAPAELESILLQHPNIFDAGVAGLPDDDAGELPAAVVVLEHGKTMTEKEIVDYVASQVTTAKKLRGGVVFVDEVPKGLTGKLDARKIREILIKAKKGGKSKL
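Luminescence read by CCD imaging after purified firefly luciferase (10nM final) was added to substrate buffer holding 10uM D-luciferin and 10uM ATP, pH 7.5, pre-dosed with compound.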
* hit, by the source's call; i = inactive; ? = inconclusive; / = no result given; [ ] = remark or other dose. Most compounds without a hit are left out; they make up all but 7.2% or so of the library. Unless noted, calls follow the shape of the dose curve; as a rule, active = well fitted curve in the direction sought with a large enough effect; inconclusive = small, poorly fitted or top-dose-only effect, or another doubt; inactive = no such curve, though single readings can be large; an effect the other way counts as inactive or inconclusive. Unless noted, % is scaled to controls: 0 for no effect and ±100 for the full control effect; potency is read from the fitted curve at half-maximal effect.

SMILES	SNCA viab count	hNpr1 antagonist	NIH3T3 tox	HEK293 tox	SNCA expr inh	FLuc inh
O=c1n(-c2ccncc2)nc2n1CCN(Cc1ccccc1)C2	-10%[87.6 µM]	-27%[70.6 µM]	?	79µM*	67%[87.6 µM]	?
CC(C)=CC(=O)N1C[C@@H](NC(=O)Nc2ccc(F)cc2F)C[C@H]1C(=O)N[C@H](Cc1c[nH]c2ccccc12)C(N)=O	0%	-10%	-13%	-7%	-7%	i
CCOC(=O)[C@@H]1[C@@H](O)C(=O)N(Cc2ccccc2)C12CCN(C(=O)CCc1ccccc1)CC2	/	/	?	-19%	/	/
COc1ccc(C(=O)N2CCC3(CC2)CC(=O)c2ccccc2O3)cc1	-24%	-3%	-27%	?	-20%	i
Cc1cccc(N(C)C(=O)Cn2c(N3CCc4ccccc4C3)nc(C)cc2=O)c1	11µM*	?	?	?	?	i
O=C1COc2ccc(-c3ccc(F)c(Cl)c3)nc2CN1Cc1nc2ccccc2s1	5%	-10%	?	50µM*	18%	i
CCCNC(=O)N1CCC(O)(c2csc(CN3CC[C@@H](O)C3)n2)CC1	0%[87.6 µM]	0%[70.6 µM]	-5%[174 µM]	-23%[172 µM]	-5%[87.6 µM]	i
COc1ccc(-c2nccc3c(=O)cc(N4CCOCC4)oc23)cc1OC	-8%[87.6 µM]	-1%[70.6 µM]	10µM*	?	15%[87.6 µM]	i
CCc1ccc([S+](=O)([O-])c2nnn3c2nc(N2CCC(F)CC2)c2ccccc23)cc1	7%	/	-31%	-31%	-4%	/
COc1ccc(CC2CCOC3(CCN(C(=O)c4cc5ccccc5[nH]4)CC3)C2)cc1 (stereo unspecified)	-13%	-13%	?	32µM*	-21%	i
c1coc(CN2CC(Oc3ccc(-c4noc(-c5ccncc5)n4)cc3)C2)c1	-9%	11µM*	?	18µM*	5%	4µM*
COc1cccc(CNC[C@H]2O[C@H](Cc3cc(CN4CCOCC4)on3)CC[C@@H]2O)c1	9%[87.6 µM]	0%[70.6 µM]	0%[174 µM]	-22%[172 µM]	17%[87.6 µM]	i
O=C(NCC1CCN(c2cc(-c3ccc(F)cc3)[nH]n2)CC1)c1ccc[nH]1	4%	-12%	?	?	-2%	i
Cn1cc(-c2cnc3[nH]cc(CC(=O)NCC4CCOCC4)c3c2)cn1	-9%[87.6 µM]	-4%[70.6 µM]	?	-11%[172 µM]	7%[87.6 µM]	i
O=C(NCCc1ccc(Cl)cc1)c1nc2sccn2c1Br	3%	16%	-15%	-21%	21%	18µM*
COCCN1C(=O)CCc2cc(NC(=O)c3ccc(C)cc3C)ccc21	?	0%	?	?	64%	40µM*
Cc1ccccc1C(=O)N1C[C@@H](F)C[C@H]1C(=O)N1CCCCC1	-3%	1%	3%	18%	6%	i
COc1ccccc1-c1cccc(CN2CCC(NC(=O)c3ccc(C)cc3)CC2)c1	1%	/	?	50µM*	-1%	/
Cc1cccc(Nc2nc(-c3ccncc3)cs2)c1	6%	/	/	/	93%	/
O=C(NCc1cccc(C(F)(F)F)c1)c1ccc2nnc(Cc3ccco3)n2c1	-6%	/	?	-26%	-6%	/
COC1CCN(c2cc(-c3cccc(C(F)(F)F)c3)nc3c(C)noc23)CC1	1%[87.6 µM]	-2%[70.6 µM]	?	?	?	i
COc1cccc(-c2ccc(CN3CCCC(NC(=O)c4ccccn4)C3)cc2)c1 (stereo unspecified)	0%	/	?	25µM*	-8%	/
CCC(c1ccccc1)N1Cc2cc(NS(=O)(=O)c3ccc(F)cc3)ccc2OC(C)C1=O (stereo unspecified)	-24%	-21%	14µM*	?	-27%	i
c1ccc(CN2CCNc3cnc(Nc4ccncn4)cc3C2)cc1	1%[87.6 µM]	-2%[70.6 µM]	?	?	-4%[87.6 µM]	i
CC(C)CNC(=O)c1csc(-c2cccc(OC(C)C)c2)n1	?	-5%	?	40µM*	-24%	i
SMILES	SNCA viab count	hNpr1 antagonist	NIH3T3 tox	HEK293 tox	SNCA expr inh	FLuc inh
CN(Cc1cc(C[C@@H]2C[C@H](NC(=O)COc3ccccc3)C2(C)C)no1)c1ccccc1	-27%[87.6 µM]	?	?	?	?	i
COc1ccccc1CN1CC[C@H](c2nnc(Cc3c[nH]c4ccccc34)o2)C1	-13%[87.6 µM]	-1%[70.6 µM]	?	89µM*	-19%[87.6 µM]	i
Cc1cnn(-c2cc(N3CCC(n4cc(C5CCCC5)nn4)CC3)ncn2)c1	-3%	?	?	45µM*	11%	i
Cc1ccc(Nc2ccnc(N3CCC(NC(=O)c4ccccc4F)CC3)n2)cc1	-3%	/	?	50µM*	4%	/
O=C(NCc1cccnc1Oc1ccc(F)cc1F)c1cc(C2CC2)[nH]n1	-5%	-20%	?	8.9µM*	32%	i
CC1(Cc2ccc3c(c2)OCO3)CCCN(C(=O)CCCn2ccnc2)C1 (stereo unspecified)	-1%	-13%	?	40µM*	-21%	i
CN1C[C@@H](NS(=O)(=O)c2ccc(F)cc2)C[C@H]1c1nc(-c2cccnc2)no1	1%[87.6 µM]	5%[70.6 µM]	-25%[174 µM]	-12%[172 µM]	36%[87.6 µM]	i
CCCNC(=O)[C@@H]1Cc2c[nH]c3cccc(c23)[C@H](CC(C)C)N1	-14%[87.6 µM]	-2%[70.6 µM]	?	50µM*	-37%[87.6 µM]	i
CN1CCCC1CCNc1nccc(-c2cnn(-c3ccccc3F)c2)n1 (stereo unspecified)	-4%	-1%	?	?	35%	i
O=C(NCCCc1ccccc1)c1cn2cc(-c3ccc(F)cc3)sc2n1	0%	/	20µM*	?	-9%	/
O=C(O)CCn1ncc2cc(OC3CCN(C(=O)OCc4ccccc4)CC3)ccc21	3%[87.6 µM]	-3%[70.6 µM]	?	-19%[172 µM]	-2%[87.6 µM]	?
CC(C)N1C[C@@H]2C[C@H]1C(=O)N(CC1CC1)c1ccccc1O2	0%[87.6 µM]	-6%[70.6 µM]	-10%[138 µM]	-22%[172 µM]	13%[87.6 µM]	i
COc1ccc(OCC2CC3(CCCCC3)CN2S(=O)(=O)c2c(C)noc2C)cc1 (stereo unspecified)	-6%	/	-28%	28µM*	-11%	/
